# Results published in paper PMC12136788.
# Substitutions are numbered along the chain they refer to. Whole data set: some 24,000 sequences, median “enrichment r” near 0.99, cut for the highest 2% near 3.7. The sample holds the highest values, similar sequences and a random draw of the others, so the mix is not that of the screen.
# T1: UNK ZnF1-3 (human, UniProt Q9C0B0 31-174)
# T1 sequence: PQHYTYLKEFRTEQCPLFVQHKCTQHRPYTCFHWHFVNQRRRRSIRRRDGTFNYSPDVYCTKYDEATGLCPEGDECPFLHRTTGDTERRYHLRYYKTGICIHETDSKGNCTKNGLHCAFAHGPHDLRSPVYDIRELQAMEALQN
# B1: 75522086_75522670_732_CDS_ENSMUSG00000026213_ENSMUST00000113553|mouse|control|control (ssRNA)
# RNA: GGGAGUUCUACAGUCCGACGAUCCAGGAGACGCAGGGAGCUGUCUAAGCUCCUGAGCGCAUUGUAGCUGAAGUCGGCAGAAAGCAAGGCUAGCCAGGGGAGGGCAGAGCAGAGAUCCCCACCACAGGCUGACAAGAGCUCCUCCAACAGAGGAUUGAGCAUCA
# B2: chr1:244855233:244855234:+_ENSG00000121644_ENST00000302550|hu_mus|hu_hu_hu_mus_True|28_88 (ssRNA)
# RNA: GGGAGUUCUACAGUCCGACGAUCCAUCAGAUGGUAGGCGUUGCCCUUGUAUUCUUUCCCCAGUUCUUCUACAAUUUUCUCUAUAUCAUCUUCUAGAAAGUCCGUACUCCCUAAAACAACAGCUUCUUUAAAUUUAAAUGUUUCCAACAGAGGAUUGAGCAUCA
# B3: chr7:118222036:118222037:-_ENSMUSG00000005610_ENSMUST00000162415|mus_mus|FALSE|FALSE (ssRNA)
# RNA: GGGAGUUCUACAGUCCGACGAUCAUCAAAGUUUGGUGCAUCUUCUGCCAAUCGCAGACAUAGCUGAGCAUACAGCGAGCUAUACUUUGGCUCUUCUAAGGCUUUGUCCACAAUCAGCAGUAUGACCCCUUUAAGGAUGAGUUUCAACAGAGGAUUGAGCAUCA
# B4: chr1:46159212:46159213:+_ENSG00000159596_ENST00000372025|hu_mus|hu_hu_hu_mus_True|38_58 (ssRNA)
# RNA: GGGAGUUCUACAGUCCGACGAUCUCUGAUCCCUCCCAAGAAAGCUAGGAAACCGGCUCCAUAAGCCAUCUGAGUGAAAGCUAAUAUGGGGAUAUAAGUUUUUGUCAUUACCAUGAGAAGUGGGGGAGCAGUAAAGGGGAUUAACAACAGAGGAUUGAGCAUCA
# B5: chr18:38477064:38477065:+_ENSMUSG00000060450_ENSMUST00000072376|mus_hu|motif|central (ssRNA)
# RNA: GGGAGUUCUACAGUCCGACGAUCUGCAGAUAUAAUUCAAGAACAUUCAGCUUGGGAAUAUAUUAAGCUUUCUCCGGUUCCAGCAGAGGAAAUAAAAACAUGUGUUCCUGGAAUUAAUAUUAAAAUCAUCCUUACAAACAGAAGCAACAGAGGAUUGAGCAUCA
# B6: chr15:25293464:25293465:-_ENSMUSG00000045763_ENSMUST00000058845|mus_mus|motif|central (ssRNA)
# RNA: GGGAGUUCUACAGUCCGACGAUCAAAAAUAUCUGGAGAGGAAAAAUGGAGGGUUGGCAUUGAGAUACAUGUGGACAAGCGGAGUGGGCUCCGUCUGAAAGUUGGCAUUCAUCCACGAACGUUUAAAAAAAUACCAAAAAAAUUCAACAGAGGAUUGAGCAUCA
# B7: chr15:25293464:25293465:-_ENSMUSG00000045763_ENSMUST00000058845|mus_hu|FALSE|FALSE (ssRNA)
# RNA: GGGAGUUCUACAGUCCGACGAUCAAAAAUAUCUGGAGAGGAAGAAUGGAGGAUUGGCAUUGAGAUCCAUGUGGACAAGCUAAGUGGGCUCUGUCUGAAAGCUGGCAUUCAUCCACAACAUUAAAAAAAUAUCAAAAUAAGAAACAACAGAGGAUUGAGCAUCA
# B8: chr15:25293464:25293465:-_ENSMUSG00000045763_ENSMUST00000058845|mus_hu|motif|central (ssRNA)
# RNA: B7 RNA with U80G, A81G
# B9: chr9:122046571:122046572:+_ENSMUSG00000038145_ENSMUST00000120173|mus_mus|FALSE|FALSE (ssRNA)
# RNA: GGGAGUUCUACAGUCCGACGAUCCUGAAAUUUGUUGCUGAAGCCAAAGUCUGUCAACUUCACAAGACCUUGUUUUUCAAAAAAGACUACAUUCUCUGGUUUCAAGUCUCUGUGGACCACAUGGAGUUUAUGGCAAUAAGAUAUCAACAGAGGAUUGAGCAUCA
# B10: chr5:128448638:128448639:+_ENSG00000066583_ENST00000173527|hu_mus|hu_hu_hu_mus_False|8_98 (ssRNA)
# RNA: GGGAGUUCUACAGUCCGACGAUCGGCACUCGCCUUAAUUAGAUUCUGAAUUUCCUUGAACUUCGGGUGGUCUUUGUCAGCCACCAGCUGUAGGAGGACAGCCUCACUAGUGGUCACGAUGAUCCCAGUUCGAGCGAGACGCUCCAACAGAGGAUUGAGCAUCA
# B11: chr12:39763582:39763583:-_ENSG00000139116_ENST00000544797|hu_mus|hu_hu_hu_mus_False|1_28 (ssRNA)
# RNA: GGGAGUUCUACAGUCCGACGAUCCUCUAGGAACUGGGCAUUCACUUUGAAUUCAGGAGGGGGCAGCCCGUUUUUAAUCGCUGAGGUCUUUUUCUCAUCAAUACUCUUAAAAAGGUGUCUAACAGCACGAGAGAUGAUACCCAGCAACAGAGGAUUGAGCAUCA
# B12: chr8:86505109:86505110:+_ENSMUSG00000005469_ENSMUST00000005606|mus_mus|motif|central (ssRNA)
# RNA: GGGAGUUCUACAGUCCGACGAUCCUUGUGCUUCACCAGCAUCACUCGCCCAAAGGAGCCGGUGCCAAGGGUCUUGAUUCGGUCAAACUGAUCCAACUGGGCUGUAUUCUGAGAAGGGGUCUCCCAUUUUUUCAGGAAAUCUUCCAACAGAGGAUUGAGCAUCA
# B13: chr1:153198750:153198751:+_ENSMUSG00000023150_ENSMUST00000023918|perfect_dup|FALSE|FALSE (ssRNA)
# RNA: GGGAGUUCUACAGUCCGACGAUCUUCUGGAUUGAGAUCAUCAAAUUUAACGUGAGAAAUUCCAUGAGGAUCACUAUCACUAUUAAAGAUUUCAAAUAAAUAGGGACUGCAGCAAGCUAGCACUGCUCUGUGUGCUAACAUUUCCAACAGAGGAUUGAGCAUCA
# B14: chr2:48034705:48034706:-_ENSG00000138081_ENST00000403359|hu_hu|FALSE|FALSE (ssRNA)
# RNA: GGGAGUUCUACAGUCCGACGAUCCAUAGAAAGAACGUACAUACUGGGACAUGAGUACAGUUACAGCAAGUCUAGGUGUGCUAACAAAACAGGGCACAUUCAAGUACAGUAAGAUUUUGCUUGAAAUUAAAAACAAACUACAUGCAACAGAGGAUUGAGCAUCA
# B15: chr3:100366718:100366719:-_ENSMUSG00000008763_ENSMUST00000008907|mus_hu|FALSE|FALSE (ssRNA)
# RNA: GGGAGUUCUACAGUCCGACGAUCAUUCUUAAAGAAAAAUCUAUUAUCUGUUAGCAUGAUUGGAGCACUGCAAUGUAUAUGCUAGUAAUAUGGUGUGUAAUUUCACAAGCAAUUUUAUGAGUUCUGCAAUUGCUAGGCUCAAACCAACAGAGGAUUGAGCAUCA
# B16: chr1:153198750:153198751:+_ENSMUSG00000023150_ENSMUST00000023918|perfect_dup|FALSE|FALSE (ssRNA)
# RNA: GGGAGUUCUACAGUCCGACGAUCUUCUGGAUUGAGAUCAUCCAACUUCACAUGAGAAACUCCAUGAGGGUCACUGUCACUAUUGAAGAUUUCAAAUAGAUAGGGGCUACAGCAAGCCAGGACUGCCCUGUGUGCUAGCAUCUCCAACAGAGGAUUGAGCAUCA
# Target: T1, UNK ZnF1-3
# Assay: nsRBNS (natural sequence RNA bind-n-seq); RBNS binding buffer (assumed for nsRBNS): 25 mM Tris pH 7.5, 150 mM KCl, 3 mM MgCl2, 0.01% Triton X-100, 500 ug/ml BSA, 20 U/ml SUPERase-In, 4 C; UNK is unkempt and MSI1 is Musashi-1; names of the RNAs are library labels; protein concentration not given here; high values mean tight binding
row,Binder,binding signal
1,B1,1.21 enrichment R
2,B2,1.19 enrichment R
3,B3,0.544 enrichment R
4,B4,1.29 enrichment R
5,B5,2.14 enrichment R
6,B6,3.28 enrichment R
7,B7,15.3 enrichment R
8,B8,8.1 enrichment R
9,B9,0.833 enrichment R
10,B10,0.656 enrichment R
11,B11,1.45 enrichment R
12,B12,1.11 enrichment R
13,B13,5.29 enrichment R
14,B14,1.25 enrichment R
15,B15,0.664 enrichment R
16,B16,5.29 enrichment R
